The campaign covered roughly 39,000 compounds. About 3,300 (8.5%) were called active. The full list was thinned out, with actives kept by preference.
Each compound was assayed on HepG2 (assay: cytotoxicity call (relative viability < 0.9)). Details: 10 µM.
With `C[C@@H]1CCCCO[C@@H](CN(C)C(=O)Nc2ccc(F)cc2)[C@@H](C)CN([C@H](C)CO)C(=O)c2cc(NC(=O)Nc3ccc(F)cc3)ccc2O1` the cytotoxicity call was “inactive”.
`C[C@H](CO)N1C[C@H](C)[C@@H](CN(C)C(=O)Nc2ccc3c(c2)OCO3)Oc2cc(C#Cc3ccncc3)ccc2S1(=O)=O` was tested, and the cytotoxicity call was “active”.
With `O=C(c1ccccc1Cl)n1c2ccccc2c2ccccc21` the cytotoxicity call was “active”.
For `COc1ccc2c(c1)c(CC(=O)OCC(=O)O)c(C)n2C(=O)c1ccc(Cl)cc1`, the cytotoxicity call was “inactive”.
With `CC(C)(C)c1cc(NC(=O)Nc2ccc(-c3cn4c(n3)sc3cc(OCCN5CCOCC5)ccc34)cc2)no1` the cytotoxicity call was “active”.
With `CC(C=CC1(O)C(C)=CC(=O)CC1(C)C)=CC(=O)O` (mixture of isomers) [ABSCISIC ACID (cis,trans; +/-) ] the cytotoxicity call was “inactive”.
`C[C@H](CO)N1C[C@H](C)[C@@H](CN(C)C(=O)Cc2ccncc2)Oc2cc(-c3cncnc3)ccc2S1(=O)=O` was tested, and the cytotoxicity call was “inactive”.
With `Cc1ccc(S(=O)(=O)N(C)C[C@H]2Oc3ccc(NS(C)(=O)=O)cc3CC(=O)N([C@H](C)CO)C[C@H]2C)cc1` the cytotoxicity call was “inactive”.
`CC1CCC2(OC1)OC1CC3C4CCC5CC(O)CCC5(C)C4CCC3(C)C1C2C` (stereo not drawn) was tested, and the cytotoxicity call was “inactive”.
With `COc1ccc2c3c(n(c2c1)C)[C@@H](CO)N(C[C@]13CCN(CC1)Cc1cccc(c1)F)C(=O)Nc1ccc(cc1)F` the cytotoxicity call was “inactive”.
With `NCc1ccc2occc2c1` the cytotoxicity call was “inactive”.
`CC(C)NC(=O)N(C)C[C@@H]1Oc2c(NC(=O)NC3CCCCC3)cccc2C(=O)N([C@H](C)CO)C[C@H]1C` was tested, and the cytotoxicity call was “inactive”.
In the case of `O=C(C[C@H]1C[C@H]2c3cc(NC(=O)Nc4ccc(C(F)(F)F)cc4)ccc3O[C@H]2[C@H](CO)O1)NCc1cc(F)ccc1F`, the cytotoxicity call is reported as “inactive”.
With `O=S(=O)(NCCCN(C/C=C/c1ccc(F)cc1)C/C=C/c1ccc(F)cc1)c1cccc2cnccc12` the cytotoxicity call was “inactive”.
In the case of `Cn1c(=O)c2c(ncn2CC(O)CO)n(C)c1=O` (stereo not drawn), the cytotoxicity call is reported as “inactive”.
In the case of `C[C@@H]1CN([C@@H](C)CO)C(=O)c2cc(NC(=O)Cc3ccccc3)ccc2O[C@@H](C)CCCCO[C@H]1CN(C)S(=O)(=O)c1cccs1`, the cytotoxicity call is reported as “inactive”.
With `C[C@H](CO)N1C[C@H](C)[C@H](CN(C)S(=O)(=O)c2ccc(Cl)cc2)OCCCC[C@H](C)Oc2ccc(NC(=O)CCC(F)(F)F)cc2C1=O` the cytotoxicity call was “inactive”.
`CCCNC(=O)N1C[C@]2(CN(C2)S(=O)(=O)c2ccccc2)c2c(n(c3cc(ccc23)OC)C)[C@H]1CO` was tested, and the cytotoxicity call was “active”.
For `COc1ccc(S(=O)(=O)N(C)C[C@@H]2OCCCC[C@H](C)Oc3ccc(NS(=O)(=O)c4cn(C)cn4)cc3C(=O)N([C@H](C)CO)C[C@@H]2C)cc1`, the cytotoxicity call was “inactive”.
For `CN1C(=O)c2cc(NC(=O)Cc3cccs3)ccc2OC[C@@H]2O[C@H](CC(=O)NCc3ccc(-c4ccccc4)cc3)CC[C@@H]21`, the cytotoxicity call was “active”.
`COc1ccc2c3c([nH]c2c1)[C@H](CO)N(C[C@]13CCN(CC1)C(=O)CN(C)C)S(=O)(=O)C` was tested, and the cytotoxicity call was “inactive”.
For `C[C@@H]1CN([C@@H](C)CO)C(=O)c2cccc(NC(=O)Nc3ccc4c(c3)OCO4)c2O[C@H]1CN(C)S(=O)(=O)c1cn(C)cn1`, the cytotoxicity call was “inactive”.
In the case of `C[C@@H]1ON(c2ccc(C(=O)OC(C)(C)C)cc2)[C@H](c2ccc(O)cc2)[C@H]1C(=O)N1C(=O)OC[C@H]1Cc1ccccc1`, the cytotoxicity call is reported as “inactive”.
`Clc1ccc(C(Cn2ccnc2)OCc2ccsc2Cl)c(Cl)c1` (stereo not drawn) was tested, and the cytotoxicity call was “inactive”.
With `CC[C@@H](C)c1ccc(NC(=O)c2ccc(N(CC)CC)cc2)cc1` the cytotoxicity call was “inactive”.
For `CC(=O)N1CCN(c2ccnc3c2c(=O)n(CC(=O)NC(C)(C)C)c(=O)n3C)CC1`, the cytotoxicity call was “inactive”.
In the case of `C[C@H](CO)N1C[C@H](C)[C@@H](CN(C)Cc2ccc(C(=O)Nc3ccccc3N)cc2)Oc2ccc(NC(=O)Nc3ccc(F)cc3)cc2CC1=O`, the cytotoxicity call is reported as “inactive”.
In the case of `C[C@H](CO)N1C[C@H](C)[C@@H](CN(C)Cc2ccc(C(F)(F)F)cc2)Oc2ccc(NC(=O)Nc3ccc(F)cc3)cc2C1=O`, the cytotoxicity call is reported as “active”.
In the case of `O=C(NC1CCCCC1)[C@@H]1C(c2ccc(Cl)cc2)=C(S(=O)(=O)c2ccccc2)C(=O)N1Cc1ccc(-c2ccccc2)cc1`, the cytotoxicity call is reported as “inactive”.
For `Cc1ccc(S(=O)(=O)N(C)C[C@@H]2Oc3ccc(NC(=O)NC(C)C)cc3C(=O)N([C@H](C)CO)C[C@@H]2C)cc1`, the cytotoxicity call was “inactive”.
For `C[C@@H](O)CN1CCN(S(=O)(=O)C2CC2)CC1`, the cytotoxicity call was “inactive”.
With `OCc1ncc[nH]1` the cytotoxicity call was “inactive”.
`Cc1ccc(S(=O)(=O)Nc2ccc3c(c2)C(=O)N([C@H](C)CO)C[C@@H](C)[C@H](CN(C)Cc2ccc(-c4ccccc4)cc2)O3)cc1` was tested, and the cytotoxicity call was “inactive”.
For `CC(C)NC(=O)Nc1ccc2c(c1)CC(=O)N([C@@H](C)CO)C[C@H](C)[C@H](CN(C)S(=O)(=O)c1cccs1)O2`, the cytotoxicity call was “inactive”.
For `C[C@H]1CCCCO[C@H](CN(C)Cc2ccc(C(=O)O)cc2)[C@@H](C)CN([C@@H](C)CO)C(=O)c2cc(NS(=O)(=O)c3ccc(Cl)cc3)ccc2O1`, the cytotoxicity call was “inactive”.
In the case of `C[C@@H]1CCCCO[C@@H](CN(C)S(=O)(=O)c2ccc(Cl)cc2)[C@@H](C)CN([C@@H](C)CO)C(=O)c2cc(NC(=O)Nc3ccccc3)ccc2O1`, the cytotoxicity call is reported as “inactive”.
`Cc1ccc(S(=O)(=O)N(C)C[C@H]2OCCCC[C@@H](C)Oc3ccc(NC(=O)Nc4ccc5c(c4)OCO5)cc3C(=O)N([C@H](C)CO)C[C@@H]2C)cc1` was tested, and the cytotoxicity call was “inactive”.
With `COc1ccc(CN(C)C[C@@H]2OCCCC[C@@H](C)Oc3ccc(NC(=O)Nc4ccc(OC)cc4)cc3C(=O)N([C@H](C)CO)C[C@H]2C)cc1` the cytotoxicity call was “inactive”.
For `COc1cccc(CN(C)C[C@@H]2OCc3ccccc3-c3c(n(C)c4ccccc34)C(=O)N([C@@H](C)CO)C[C@@H]2C)c1`, the cytotoxicity call was “inactive”.
For `C[C@H]1CN([C@@H](C)CO)C(=O)Cc2cc(NC(=O)CCC(F)(F)F)ccc2O[C@@H]1CN(C)Cc1ccc(Oc2ccccc2)cc1`, the cytotoxicity call was “inactive”.
In the case of `CCCCC1C(=O)N(c2ccccc2)N(c2ccccc2)C1=O`, the cytotoxicity call is reported as “inactive”.
With `COc1ccc(S(=O)(=O)N(C)C[C@H]2Oc3c(NC(=O)c4ccncc4)cccc3C(=O)N([C@@H](C)CO)C[C@H]2C)cc1` the cytotoxicity call was “active”.
With `C[C@@H]1CCCCO[C@@H](CN(C)Cc2ccc(Cl)c(Cl)c2)[C@@H](C)CN([C@H](C)CO)C(=O)c2cc(NS(=O)(=O)c3ccccc3)ccc2O1` the cytotoxicity call was “active”.
`C[C@@H]1CCCCO[C@H](CN(C)Cc2ccccc2)[C@H](C)CN([C@H](C)CO)C(=O)c2cc(NC(=O)Nc3cccc4ccccc34)ccc2O1` was tested, and the cytotoxicity call was “active”.
In the case of `Cc1n[nH]c(=O)[nH]c1=O`, the cytotoxicity call is reported as “inactive”.
`C[C@@H]1CN([C@H](C)CO)C(=O)c2ccccc2-c2ccccc2CO[C@H]1CN(C)C(=O)Nc1ccccc1C(F)(F)F` was tested, and the cytotoxicity call was “inactive”.
For `Cc1noc(C)c1S(=O)(=O)Nc1ccc2c(c1)CC(=O)N([C@@H](C)CO)C[C@@H](C)[C@H](CN(C)S(=O)(=O)c1cccs1)O2`, the cytotoxicity call was “inactive”.
For `C[C@@H]1CCCCO[C@H](CN(C)S(=O)(=O)c2cccs2)[C@H](C)CN([C@@H](C)CO)C(=O)c2cc(NS(=O)(=O)c3ccc(Cl)cc3)ccc2O1`, the cytotoxicity call was “active”.
For `Cc1ccc(S(=O)(=O)N(C)C[C@@H]2OCCCC[C@@H](C)Oc3ccc(NC(=O)Nc4ccc(C(F)(F)F)cc4)cc3C(=O)N([C@H](C)CO)C[C@H]2C)cc1`, the cytotoxicity call was “inactive”.
`C[C@H](CO)N1C[C@H](C)[C@@H](CN(C)CC2CCOCC2)Oc2cc(-c3cccnc3)ccc2S1(=O)=O` was tested, and the cytotoxicity call was “inactive”.
In the case of `C[C@@H]1CN([C@@H](C)CO)C(=O)c2cc(NS(=O)(=O)c3ccccc3)ccc2O[C@@H]1CN(C)C(=O)Nc1cccc2ccccc12`, the cytotoxicity call is reported as “inactive”.
With `O=C(C[C@H]1CC[C@@H](NS(=O)(=O)c2ccc(F)cc2)[C@@H](CO)O1)NCc1ccc(Cl)c(Cl)c1` the cytotoxicity call was “inactive”.
In the case of `COc1ccc(CN(C)C[C@@H]2OCCCC[C@H](C)Oc3ccc(NC(=O)Nc4ccc(C(F)(F)F)cc4)cc3C(=O)N([C@H](C)CO)C[C@@H]2C)cc1`, the cytotoxicity call is reported as “active”.
For `Cc1noc(C)c1NC(=O)N(C)C[C@H]1Oc2ccc(NC(=O)c3ccncc3)cc2CC(=O)N([C@H](C)CO)C[C@H]1C`, the cytotoxicity call was “inactive”.
In the case of `CC[C@H](C)C[C@H](C)CCCCCCCCC(=O)N[C@H]1C[C@@H](O)[C@@H](NCCN)NC(=O)[C@@H]2[C@@H](O)CCN2C(=O)[C@H]([C@H](O)CCN)NC(=O)[C@H]([C@H](O)[C@@H](O)c2ccc(O)cc2)NC(=O)[C@@H]2C[C@@H](O)CN2C(=O)[C@H]([C@@H](C)O)NC1=O`, the cytotoxicity call is reported as “inactive”.
In the case of `C[C@H]1CN([C@@H](C)CO)C(=O)Cc2cc(NC(=O)Cn3cnnn3)ccc2O[C@@H]1CN(C)Cc1ccc(Cl)c(Cl)c1`, the cytotoxicity call is reported as “inactive”.
`COc1ccc(S(=O)(=O)N(C)C[C@@H]2OCCCC[C@H](C)Oc3ccc(NC(=O)C4CCCCC4)cc3C(=O)N([C@H](C)CO)C[C@@H]2C)cc1` was tested, and the cytotoxicity call was “inactive”.
In the case of `COc1ccc(S(=O)(=O)Nc2ccc3c(c2)C(=O)N([C@H](C)CO)C[C@@H](C)[C@H](CN(C)C(=O)NC(C)C)O3)cc1`, the cytotoxicity call is reported as “inactive”.
